According to PubChem BioAssay:
Activity calls are given as the source filed them. Unless noted, no rule for the calls is given here.

Legend:
[1] = compound effects on lung adenocarcinoma cell viability – A549, calcein-AM fluorescence, 48 h, basal, profiling panel (AID 1162); conditions: higher = more signal; also: test concentration not given here
[2] = compound effects on differentiated 3T3-L1 adipocyte viability – cell-based, 3T3-L1 adipocytes, calcein-AM fluorescence, 48 h, basal, profiling panel (AID 1163); conditions: 3T3-L1 adipocytes viability, higher = more signal; also: test concentration not given here
[3] = compound effects on hepatocellular carcinoma cell viability – HepG2, calcein-AM fluorescence, 48 h, basal, profiling panel (AID 1164); conditions: higher = more signal; also: test concentration not given here
[4] = compound effects on multiple myeloma cell viability – MM1S, calcein-AM fluorescence, 48 h, basal, profiling panel (AID 1165); conditions: higher = more signal; also: test concentration not given here
[5] = calcein-AM signal in unstimulated myeloma cells – cell-based, calcein-AM fluorescence, 48 h, PK04 Diversity Set, profiling panel (AID 1166); conditions: RPMI8226 myeloma viability, higher = more signal;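 also: cells grown under basal conditions without added stimulus; test concentration not given here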
[6] = JC-1 mitochondrial signal, unstimulated HepG2 cells – cell-based, JC-1 fluorescence, 24 h, 100 nL compound, profiling panel (AID 1167); conditions: HepG2 mitochondrial potential, higher = more signal; also: test concentration not given here
[7] = JC-1 mitochondrial signal, unstimulated adipocytes – cell-based, JC-1 fluorescence, 3T3-L1 adipocytes, 24 h, 100 nL compound, profiling panel (AID 1168); conditions: JC-1 mitochondrial fluorescence, higher = more signal, called active from +8 up or from −8 down; also: test concentration not given here
[8] = JC-1 mitochondrial signal, unstimulated myeloma cells – cell-based, JC-1 fluorescence, RPMI8226, 24 h, 100 nL compound, profiling panel (AID 1169); conditions: JC-1 mitochondrial potential fluorescence, higher = more signal; also: test concentration not given here
[9] = JC-1 mitochondrial signal, unstimulated MM1S myeloma – cell-based, JC-1 fluorescence, 24 h, 100 nL compound, profiling panel (AID 1170); conditions: MM1S mitochondrial potential, higher = more signal; also: test concentration not given here
[10] = resazurin metabolic signal in A549 cells – cell-based, resazurin fluorescence, 24 h, PK04 Diversity Set, profiling panel (AID 1171); conditions: A549 viability, higher = more signal, called active from +8 up or from −8 down; also: test concentration not given here
[11] = resazurin metabolic signal in HepG2 cells – cell-based, resazurin fluorescence, 24 h, PK04 Diversity Set, profiling panel (AID 1172); conditions: HepG2 viability, higher = more signal; also: test concentration not given here
[12] = budding yeast growth changes without added modifier – OD600, strain BY4716, 24 h, basal condition, primary screen (AID 1173); conditions: S. cerevisiae BY4716 growth, OD600, 24 h; higher = more signal, called active from +8 up or from −8 down
[13] = viability profiling in MM1S myeloma cells – cell-based, resazurin fluorescence, basal, 24 h, PK04 Diversity Set, profiling panel (AID 1174); conditions: higher = more signal, called active from +8 up or from −8 down; also: test concentration not given here
[14] = biological target: Dihydroorotate dehydrogenase (quinone), mitochondrial (Plasmodium falciparum (isolate 3D7)) (UniProt Q08210); test: inhibition of P. falciparum DHODH – biochemical, C-terminal His tag, absorbance 600 nm, primary screen (AID 1175); conditions: PfDHODH enzyme, DCIP absorbance 600 nm; higher = more signal, called active from +8 up or from −8 down;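 also: recombinant parasite enzyme with a five histidine tag at its C terminus; test concentration not given here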
[15] = inhibition of PAO1 biofilm formation – strain PAO1, LB-PBS medium, absorbance 600 nm, primary screen (AID 1176); also: test concentration not given here; conditions: P. aeruginosa PAO1 growth/biofilm, A600, 12 h; higher = more signal
[16] = growth modulation of vineyard yeast isolate – strain RM11-1a, OD600, basal, 24 h, primary screen (AID 1177);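 also: cultures grown under basal conditions with no added stressor; test concentration not given here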; conditions: S. cerevisiae RM11-1a growth, OD600, 24 h; higher = more signal, called active from +8 up or from −8 down
[17] = growth of efflux-deficient E. coli DRC39 – strain DRC39, OD650, 24 h, E. coli filamentation inducers, primary screen (AID 1178);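 also: growth measured as culture turbidity by optical density at 650 nm; test concentration not given here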; conditions: E. coli DRC39 acrAB, higher = more signal, called active from +8 up or from −8 down
[18] = growth of efflux-deficient E. coli DRC39 – strain DRC39, OD650, 48 h, E. coli filamentation inducers, primary screen (AID 1179);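 also: screen aims at cell division blockers that make cells filament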; conditions: E. coli DRC39 delta-acrAB growth, higher = more signal, called active from +8 up or from −8 down
[19] = viability profiling in RPMI8226 myeloma cells – cell-based, resazurin fluorescence, basal, 24 h, PK04 Diversity Set, profiling panel (AID 1180); conditions: higher = more signal;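 also: RPMI8826 multiple myeloma cell line at 5000 cells per well; test concentration not given here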
[20] = biological target: E3 ubiquitin-protein ligase XIAP (Homo sapiens) (UniProt P98170); test: small molecules binding XIAP protein – biophysical, small-molecule microarray, fluorescence 635 nm, primary screen (AID 1181); conditions: higher = more signal;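 also: score merges 667 nm emission and signal to noise over triplicate slides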
Sequence of E3 ubiquitin-protein ligase XIAP (Homo sapiens) (P98170 whole entry, looked up): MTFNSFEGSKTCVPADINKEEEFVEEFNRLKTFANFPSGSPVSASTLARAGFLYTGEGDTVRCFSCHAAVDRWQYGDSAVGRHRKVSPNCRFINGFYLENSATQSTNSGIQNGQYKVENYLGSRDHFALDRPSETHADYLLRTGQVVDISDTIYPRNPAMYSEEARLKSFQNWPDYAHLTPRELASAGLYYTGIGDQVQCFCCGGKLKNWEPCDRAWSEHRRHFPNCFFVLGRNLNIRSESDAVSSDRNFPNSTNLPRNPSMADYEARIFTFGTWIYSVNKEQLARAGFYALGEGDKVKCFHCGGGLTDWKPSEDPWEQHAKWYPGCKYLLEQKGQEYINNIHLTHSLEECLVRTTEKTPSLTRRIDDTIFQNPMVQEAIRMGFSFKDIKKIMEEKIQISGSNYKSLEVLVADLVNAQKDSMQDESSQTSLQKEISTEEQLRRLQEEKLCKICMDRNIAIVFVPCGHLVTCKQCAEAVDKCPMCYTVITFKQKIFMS

Sequence of Dihydroorotate dehydrogenase (quinone), mitochondrial (Plasmodium falciparum (isolate 3D7)) (Q08210 whole entry, looked up): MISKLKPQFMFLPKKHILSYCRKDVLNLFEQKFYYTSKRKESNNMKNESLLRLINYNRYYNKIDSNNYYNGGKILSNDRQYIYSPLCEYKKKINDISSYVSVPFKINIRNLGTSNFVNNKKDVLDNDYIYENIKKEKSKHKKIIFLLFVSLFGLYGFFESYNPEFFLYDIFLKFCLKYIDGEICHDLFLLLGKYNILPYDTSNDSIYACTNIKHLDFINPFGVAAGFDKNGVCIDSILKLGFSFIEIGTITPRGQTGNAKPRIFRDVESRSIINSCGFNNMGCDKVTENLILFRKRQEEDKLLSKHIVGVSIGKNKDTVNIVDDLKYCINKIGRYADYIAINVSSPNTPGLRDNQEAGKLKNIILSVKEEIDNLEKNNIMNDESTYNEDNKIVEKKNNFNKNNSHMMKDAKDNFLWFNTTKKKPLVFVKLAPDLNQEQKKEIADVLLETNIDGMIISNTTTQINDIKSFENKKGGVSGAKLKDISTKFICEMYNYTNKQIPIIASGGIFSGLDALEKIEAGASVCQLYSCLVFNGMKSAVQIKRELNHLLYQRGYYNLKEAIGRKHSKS

SMILES | z-score [1] | z-score [2] | z-score [3] | z-score [4] | z-score [5] | z-score [6] | z-score [7] | z-score [8] | z-score [9] | z-score [10] | z-score [11] | z-score [12] | z-score [13] | composite z-score [14] | z-score [15] | z-score [16] | z-score [17] | z-score [18] | z-score [19] | composite z-score [20]
O=C1c2ccccc2C(=O)C2CC([C@H]3Oc4ccccc4S(=O)(=O)N4CCC[C@@H]34)=CCC12 (stereo not given in full) | 0.242 | 0.703 | 1.13 | -2.53 | -0.0759 | 0.786 | 0.0775 (inactive) | -0.667 | -0.852 | 0.178 (inactive) | 0.0623 | -2.32 (inactive) | -0.583 (inactive) | 0.0834 (inactive) | -0.246 (inactive) | -0.841 (inactive) | 1.96 (inactive) | 0.34 (inactive) | 0.183 | 0.0374
COc1ccc(CCNC(=O)[C@@H]2c3ccccc3C(=O)N(Cc3ccccc3C(F)(F)F)[C@H]2c2ccc(CO)cc2)cc1 | 0.0059 | -0.513 | 0.106 | -0.601 | -0.0978 | 1.2 | 0.996 (inactive) | -0.667 | 0.00958 | 2.22 (inactive) | 0.743 | 0.415 (inactive) | 0.711 (inactive) | 0.717 (inactive) | -0.77 (inactive) | 1.51 (inactive) | 0.709 (inactive) | 0.633 (inactive) | 0.837 | 0.0819
CCCCC(CC)C(O)C1C=CC2C(=O)NC(=O)C2N1Nc1ccccn1 (stereo not given) | 0.373 | -0.131 | 1.12 | -0.11 | 0.581 | 0.0822 | -0.506 (inactive) | 0.713 | -0.792 | -0.858 (inactive) | -1.39 | 0.332 (inactive) | -1.51 (inactive) | 0.56 (inactive) | 1.2 (inactive) | 0.852 (inactive) | -0.486 (inactive) | -0.112 (inactive) | -0.675 | 0.24
O=C1N(CCS(=O)(=O)c2ccccc2)c2ccccc2[C@H]2OC(c3ccc(OCCCO)cc3)=N[C@@]12CCS(=O)(=O)c1ccccc1 | 0.571 | 0.771 | 0.504 | 0.201 | -0.0504 | -0.38 | 2.29 (inactive) | -0.371 | -1.23 | 0.789 (inactive) | 0.248 | 2.94 (inactive) | 0.685 (inactive) | 0.761 (inactive) | 0.591 (inactive) | 3.96 (inactive) | 2.37 (inactive) | 1.04 (inactive) | 0.488 | 0.0197
COC(=O)[C@]1(Cc2ccccc2N=[N+]=[N-])N=C(c2ccc(OCCCO)cc2)O[C@@H]1c1ccccc1 | -3.71 | 0.561 | -5.71 | -3.66 | -4.01 | -2.54 | 0.911 (inactive) | -1.01 | -2.86 | -5.19 (inactive) | -6.11 | -1.69 (inactive) | -8.86 (active) | 0.106 (inactive) | 0.783 (inactive) | 1.53 (inactive) | 2.06 (inactive) | 1.55 (inactive) | -7.19 | 0.007
NC(=O)[C@@H]1[C@H]2C(=O)O[C@H](c3ccccc3)[C@H](c3ccccc3)N2[C@H](c2ccccc2OCCO)[C@@]12C(=O)Nc1ccc(C#CCCO)cc12 | 0.888 | 1.27 | 0.133 | 0.448 | -3.68 | -0.945 | 0.783 (inactive) | -1.11 | 0.068 | 0.461 (inactive) | 1.06 | -1.45 (inactive) | -0.476 (inactive) | -0.58 (inactive) | -0.104 (inactive) | 0.895 (inactive) | 0.386 (inactive) | -0.318 (inactive) | -1.29 | -0.0048
COCCOC(=O)N1C(=O)[C@@]2(c3cc(C#CC4(O)CCCCCC4)ccc31)[C@H](C(=O)NC[C@H](O)c1ccccc1)[C@H]1C(=O)O[C@H](c3ccccc3)[C@H](c3ccccc3)N1[C@@H]2c1ccc(OCCO)cc1 | -0.248 | 0.504 | -0.466 | -1.16 | -1.91 | -1.64 | 1 (inactive) | -1.01 | -1.19 | 0.365 (inactive) | 1.49 | 0.385 (inactive) | -0.909 (inactive) | -1.38 (inactive) | 1.05 (inactive) | 2.73 (inactive) | 0.608 (inactive) | 0.187 (inactive) | 0.0705 | 0.643
COC(=O)[C@@]1(Cc2ccccc2)[C@H]2c3cc(C(=O)N4CCCC4)n(Cc4ccc(OC(F)(F)F)cc4)c3C[C@H]2CN1C(=O)c1ccccc1 | -0.975 | -0.8 | -1.56 | -1.89 | -2.47 | 1.77 | -1.42 (inactive) | -0.717 | -0.934 | -1.46 (inactive) | -1.22 | 1.61 (inactive) | -2.46 (inactive) | 0.868 (inactive) | 0.632 (inactive) | 1.85 (inactive) | -1.22 (inactive) | -0.439 (inactive) | -2.62 | 0.131
CCCC=C(CCC)[C@@H](NS(=O)(=O)c1cccc2cccnc12)c1ccc(C(=O)OC)cc1 | -1.76 | -0.0806 | -1.38 | 0.131 | -0.0956 | -1.52 | -0.553 (inactive) | 0.907 | -1.13 | 0.174 (inactive) | 0.582 | 1.35 (inactive) | 0.058 (inactive) | -0.0345 (inactive) | 0.371 (inactive) | 1.04 (inactive) | 0.134 (inactive) | -0.754 (inactive) | 0.0013 | 0.67
